The values that follow come from PubChem BioAssay AID623994 (NMMLSC, 2012).

Results with a measured potency or affinity are listed apart. Activity calls are given as the source filed them.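 How the source made its calls: active means compounds whose fitted concentration for half the maximal dye retention is below 100 µM; inactive means the rest.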

For this assay, the target named is Multidrug resistance protein CDR2 (Candida albicans (strain SC5314 / ATCC MYA-2876)) (UniProt P78595). Description: blockers of Nile Red efflux by Candida CDR2 – S. cerevisiae AD1-8u, singleplex, Cherry Pick2 set, dose response (AID 623994).
Chain of Multidrug resistance protein CDR2 (Candida albicans (strain SC5314 / ATCC MYA-2876)) (P78595 whole entry, looked up): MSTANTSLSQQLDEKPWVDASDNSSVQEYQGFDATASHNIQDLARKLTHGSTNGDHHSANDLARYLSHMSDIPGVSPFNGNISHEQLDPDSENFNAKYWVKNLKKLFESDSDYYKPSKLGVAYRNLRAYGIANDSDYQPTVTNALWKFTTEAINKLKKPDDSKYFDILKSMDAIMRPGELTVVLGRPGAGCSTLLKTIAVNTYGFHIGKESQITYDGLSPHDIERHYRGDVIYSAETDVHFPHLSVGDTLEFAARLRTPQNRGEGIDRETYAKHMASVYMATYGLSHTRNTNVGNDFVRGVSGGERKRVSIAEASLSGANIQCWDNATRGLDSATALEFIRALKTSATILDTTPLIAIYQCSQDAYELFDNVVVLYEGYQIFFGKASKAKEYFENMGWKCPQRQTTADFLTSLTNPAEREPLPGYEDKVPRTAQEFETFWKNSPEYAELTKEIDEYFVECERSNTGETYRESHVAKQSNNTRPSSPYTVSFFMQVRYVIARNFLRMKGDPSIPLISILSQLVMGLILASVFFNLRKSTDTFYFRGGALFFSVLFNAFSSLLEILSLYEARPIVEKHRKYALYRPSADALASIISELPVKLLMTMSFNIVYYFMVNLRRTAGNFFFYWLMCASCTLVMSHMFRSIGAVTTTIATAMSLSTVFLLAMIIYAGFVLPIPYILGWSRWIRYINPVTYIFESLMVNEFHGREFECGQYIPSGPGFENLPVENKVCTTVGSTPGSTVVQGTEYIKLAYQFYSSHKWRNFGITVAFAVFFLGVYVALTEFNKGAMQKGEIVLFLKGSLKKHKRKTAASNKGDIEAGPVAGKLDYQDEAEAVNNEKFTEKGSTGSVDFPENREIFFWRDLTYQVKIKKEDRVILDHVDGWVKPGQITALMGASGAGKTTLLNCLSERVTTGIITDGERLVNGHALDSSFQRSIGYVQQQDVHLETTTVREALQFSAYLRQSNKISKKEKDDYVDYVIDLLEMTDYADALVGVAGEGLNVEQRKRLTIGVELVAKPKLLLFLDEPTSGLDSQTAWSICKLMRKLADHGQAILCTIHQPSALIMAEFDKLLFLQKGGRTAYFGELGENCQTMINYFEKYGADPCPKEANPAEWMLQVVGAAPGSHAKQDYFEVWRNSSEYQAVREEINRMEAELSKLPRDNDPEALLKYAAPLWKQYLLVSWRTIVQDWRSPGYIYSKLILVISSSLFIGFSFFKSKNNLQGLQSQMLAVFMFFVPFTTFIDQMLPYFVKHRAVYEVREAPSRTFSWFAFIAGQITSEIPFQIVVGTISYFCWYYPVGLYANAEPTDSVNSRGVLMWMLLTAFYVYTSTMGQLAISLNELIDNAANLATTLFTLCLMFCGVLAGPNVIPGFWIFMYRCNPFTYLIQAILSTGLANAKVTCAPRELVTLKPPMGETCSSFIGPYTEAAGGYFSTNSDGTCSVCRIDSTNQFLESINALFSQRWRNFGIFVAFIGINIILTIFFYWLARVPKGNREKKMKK

With `O=C(C[n+]1cc(-c2ccc(Cl)cc2)n2c1CCC2)N1c2ccccc2Sc2ccccc21`, the molecule was called inactive.
Take `COc1ccc(C2CC(c3cccc(OC)c3)=NN2c2ccc(S(N)(=O)=O)cc2)cc1` (stereo unspecified): the molecule was classed as inactive.
Under `O=C(c1ccc2c(c1)OCO2)N1CCC2(CC1)Oc1ccc(F)cc1C(=O)C21CC(c2ccccc2)=NO1` (stereo unspecified) stands “inactive”; under `COc1ccc(OC)c2sc(NC(=O)c3ccc(Br)s3)nc12`, “inactive”.
The entry for `NS(=O)(=O)c1ccc(N2N=C(c3ccccc3)CC2c2cccc(Br)c2)cc1` (stereo unspecified) is “inactive”; for `CCO[C@@H]1OC(C(=O)Nc2ccccc2)=C[C@H](c2ccc(Br)cc2)[C@H]1CCCO` it is “inactive”; for `COc1ccc(CCOC(=O)c2ccc(N)c([N+](=O)[O-])c2)cc1` it is “inactive”.
The entry for `NS(=O)(=O)c1ccc(N2N=C(c3ccccc3)CC2c2ccc(F)cc2)cc1` (stereo unspecified) is “inactive”; for `COc1ccc(CNC(=O)C(C#N)c2nc3ccccc3nc2N2CCN(C)CC2)cc1` (stereo unspecified) it is “inactive”; for `CCCCN1Cc2cc(C(=O)c3cc(F)ccc3O)cnc2NC1=O` it is “inactive”.
Consider `NC1=NC[C@H](Cc2ccc(O)cc2)N1CCc1cc(C(F)(F)F)cc(C(F)(F)F)c1`, for which the outcome was inactive.
The entry for `CCc1ccc(C2=NN(c3ccc(S(N)(=O)=O)cc3)C(c3ccc(F)cc3)C2)cc1` (stereo unspecified) is “inactive”; for `COc1ccc(CNC(=O)C(C#N)c2nc3ccccc3nc2N2CCCC2)cc1` (stereo unspecified) it is “inactive”.
The entry for `COc1ccc(C2CC(c3ccccc3)=NN2c2ccc(S(N)(=O)=O)cc2)cc1` (stereo unspecified) is “inactive”; for `NS(=O)(=O)c1ccc(N2N=C(c3ccccc3)CC2c2ccc(Br)cc2)cc1` (stereo unspecified) it is “inactive”.
The entry for `COc1ccc(S(=O)(=O)N(C)C[C@H]2Oc3c(NC(=O)NC4CCCCC4)cccc3C(=O)N([C@H](C)CO)C[C@@H]2C)cc1` is “inactive”.
